Our source for the composite z-score and z-score values is PubChem BioAssay.

The source made the active and inactive calls.

Experiment [1] concerns Plasmodium falciparum Sir2 (PF13_0152, Sir2A). The experiment can be described thus: Plasmodium falciparum Sir2A binding compounds – biochemical, small-molecule microarray, 635 nm fluorescence, primary screen (AID 1098).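 Note: score merges spot fluorescence intensity with its signal-to-noise ratio.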 To be noted: fluorescence 635 nm, higher = more signal.
Experiment [2] can be described thus: probe aDKK1 binding to arrayed compounds – biochemical, biotinylated probe, 635/667 nm fluorescence, primary screen (AID 1099).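 Note: score merges 667nm spot fluorescence with signal to noise across triplicate slides.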 As to conditions: small-molecule microarray, higher = more signal.
The nature of experiment [3]: probe aCHRDL2 binding to arrayed compounds – biochemical, biotinylated probe, 635/667 nm fluorescence, primary screen (AID 1100). To be noted: small-molecule microarray, higher = more signal.
Experiment [4] is described as follows: change in splice reporter luminescence, either direction, cell-based, HEK293, spliceosome inhibition project, primary screen (AID 1101).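 Note: HEK293 cells carrying a splicing-competent luciferase reporter gene; test concentration not given here.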 As to conditions: HEK293 splicing luciferase reporter, 24 h, higher = more signal, called active from +8 up or from −8 down.
The target of experiment [5] is Fibroblast growth factor 10 (Homo sapiens) (UniProt O15520). Nature of the experiment: compounds binding fibroblast growth factor 10 – biochemical, small-molecule microarray, 635 nm fluorescence, primary screen (AID 1102). As to conditions: FGF10 binding, fluorescence 635 nm, higher = more signal.
Sequence of Fibroblast growth factor 10 (Homo sapiens) (O15520 whole entry, looked up): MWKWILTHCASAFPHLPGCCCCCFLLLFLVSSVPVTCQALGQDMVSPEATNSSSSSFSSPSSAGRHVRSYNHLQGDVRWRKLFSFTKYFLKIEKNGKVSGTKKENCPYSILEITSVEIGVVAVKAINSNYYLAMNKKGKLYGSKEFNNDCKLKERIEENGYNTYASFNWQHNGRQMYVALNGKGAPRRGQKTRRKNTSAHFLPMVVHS
The subject of experiment [6] is glycogen synthase kinase-3 (GSK3A per assay name; protocol says GSK3B). Nature of the experiment: compounds binding glycogen synthase kinase-3 – biochemical, small-molecule microarray, 635 nm fluorescence, GSK3A, primary screen (AID 1103). Note: the record names both GSK3A and GSK3B. As to conditions: fluorescence 635 nm, higher = more signal.
Experiment [7] deals with Epidermal growth factor receptor (Homo sapiens) (UniProt P00533). The experiment can be described thus: compounds binding epidermal growth factor receptor – biochemical, small-molecule microarray, 635 nm fluorescence, primary screen (AID 1104).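 Note: score merges 667 nm emission intensity with spot signal to noise over triplicate slides.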 To be noted: EGFR binding, higher = more signal.
Sequence of Epidermal growth factor receptor (Homo sapiens) (P00533 whole entry, looked up): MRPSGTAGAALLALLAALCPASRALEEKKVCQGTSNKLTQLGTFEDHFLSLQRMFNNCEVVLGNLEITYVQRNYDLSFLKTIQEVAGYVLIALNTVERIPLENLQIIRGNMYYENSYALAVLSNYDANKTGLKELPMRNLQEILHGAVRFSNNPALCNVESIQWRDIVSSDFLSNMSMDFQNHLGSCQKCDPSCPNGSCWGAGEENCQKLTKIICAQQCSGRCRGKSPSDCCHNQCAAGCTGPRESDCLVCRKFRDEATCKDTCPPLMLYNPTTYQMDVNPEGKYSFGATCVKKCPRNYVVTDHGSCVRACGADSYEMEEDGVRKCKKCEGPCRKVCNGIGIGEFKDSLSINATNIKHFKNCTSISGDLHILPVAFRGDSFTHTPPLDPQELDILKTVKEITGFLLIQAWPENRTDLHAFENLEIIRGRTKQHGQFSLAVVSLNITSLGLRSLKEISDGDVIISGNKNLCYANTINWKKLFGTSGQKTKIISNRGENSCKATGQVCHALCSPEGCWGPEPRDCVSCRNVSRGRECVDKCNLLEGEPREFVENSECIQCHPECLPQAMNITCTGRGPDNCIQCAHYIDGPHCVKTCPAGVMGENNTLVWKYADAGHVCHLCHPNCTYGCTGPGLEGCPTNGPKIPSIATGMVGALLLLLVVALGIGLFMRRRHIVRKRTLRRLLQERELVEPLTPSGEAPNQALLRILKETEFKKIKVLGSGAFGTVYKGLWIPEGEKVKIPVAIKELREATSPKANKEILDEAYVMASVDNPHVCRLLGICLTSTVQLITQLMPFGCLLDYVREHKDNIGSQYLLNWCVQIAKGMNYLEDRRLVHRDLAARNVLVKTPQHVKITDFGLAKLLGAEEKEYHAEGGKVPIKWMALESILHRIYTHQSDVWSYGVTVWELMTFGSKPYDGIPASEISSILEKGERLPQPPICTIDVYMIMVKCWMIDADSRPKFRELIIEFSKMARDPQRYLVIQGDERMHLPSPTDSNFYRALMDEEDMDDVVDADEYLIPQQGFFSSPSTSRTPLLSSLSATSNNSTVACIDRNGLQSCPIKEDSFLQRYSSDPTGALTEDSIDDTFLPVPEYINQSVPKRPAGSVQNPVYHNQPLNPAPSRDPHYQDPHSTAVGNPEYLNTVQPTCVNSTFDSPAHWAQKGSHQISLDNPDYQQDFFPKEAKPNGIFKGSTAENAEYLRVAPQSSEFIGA
The target of experiment [8] is Follistatin-related protein 3 (Homo sapiens) (UniProt O95633). Nature of the experiment: compounds binding follistatin-related protein 3 – biochemical, small-molecule microarray, 635 nm fluorescence, primary screen (AID 1105).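 Note: score merges emission near 667 nm and signal to noise per printed spot across three slides.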 As to conditions: FSTL3 binding, higher = more signal.
Sequence of Follistatin-related protein 3 (Homo sapiens) (O95633 whole entry, looked up): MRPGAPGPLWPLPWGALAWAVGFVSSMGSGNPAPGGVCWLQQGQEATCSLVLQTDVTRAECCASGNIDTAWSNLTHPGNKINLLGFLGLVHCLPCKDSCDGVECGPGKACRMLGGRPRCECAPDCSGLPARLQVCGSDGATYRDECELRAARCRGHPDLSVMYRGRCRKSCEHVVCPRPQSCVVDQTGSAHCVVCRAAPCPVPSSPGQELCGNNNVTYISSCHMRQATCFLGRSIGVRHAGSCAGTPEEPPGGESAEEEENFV
Experiment [9] deals with Dickkopf-related protein 1 (Homo sapiens) (UniProt O94907). The experiment can be described thus: small molecules binding DKK1 protein – biochemical, small-molecule microarray, 635 nm fluorescence scan, primary screen (AID 1106).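 Note: score merges emission near 667 nm with signal to noise over three replicate slides.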 To be noted: higher = more signal.
Sequence of Dickkopf-related protein 1 (Homo sapiens) (O94907 whole entry, looked up): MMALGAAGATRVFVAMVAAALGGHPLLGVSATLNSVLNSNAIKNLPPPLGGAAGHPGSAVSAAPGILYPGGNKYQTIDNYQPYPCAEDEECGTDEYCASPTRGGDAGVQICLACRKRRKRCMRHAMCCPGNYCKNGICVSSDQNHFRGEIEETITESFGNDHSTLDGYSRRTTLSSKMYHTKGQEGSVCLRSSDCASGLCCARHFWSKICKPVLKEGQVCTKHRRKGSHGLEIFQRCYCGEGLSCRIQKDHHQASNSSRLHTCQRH
Experiment [10] relates to Inhibin beta A chain (activin A). Nature of the experiment: small molecules binding activin A – biochemical, small-molecule microarray, 635 nm fluorescence scan, primary screen (AID 1107).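 Note: mouse activin A protein probed at 4.33 µg/mL on printed slides; score merges bound-protein fluorescence near 667 nm with spot signal-to-noise.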 To be noted: INHBA, higher = more signal.
Experiment [11] deals with Human papillomavirus type 1a protein E7 (residues 44-93). The experiment can be described thus: small molecules binding HPV E7 44-93 – biochemical, small-molecule microarray, residues 44-93, 635 nm fluorescence, primary screen (AID 1108).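 Note: E7 fragment applied at 1 µg/mL in TBST for 1 h at 4 C; score combines spot fluorescence with its signal to noise ratio.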 As to conditions: fluorescence 635 nm, higher = more signal.
Experiment [12] is described as follows: hepatitis C replication reporter changes, two-sided – Huh7 cells, luciferase reporter, HCV replication inhibitor project, primary screen (AID 1109).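 Note: huh7 hepatoma cells harbouring a luciferase neomycin HCV replicon reporter; luciferase luminescence as measure of HCV replicon replication; test concentration not given here.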 To be noted: Huh7 HCV replicon luciferase reporter, 48 h; higher = more signal.
Experiment [13] has as its target Left-right determination factor 2 (Homo sapiens) (UniProt O00292). The experiment can be described thus: small molecules binding LEFTY2 protein – biochemical, small-molecule microarray, 635 nm fluorescence scan, primary screen (AID 1110). To be noted: higher = more signal.
For experiment [14], the target named is Calmodulin-1 (Homo sapiens) (UniProt P0DP23). The experiment can be described thus: small molecules binding calmodulin-1 with EGTA – biochemical, small-molecule microarray, Cy5-labelled CALM1, profiling panel (AID 1111).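 Note: labelled calmodulin applied in Tris saline Tween buffer holding calcium plus EGTA and DTT.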 As to conditions: Cy5-CALM1 binding fluorescence, higher = more signal.
The target is the same in experiment [15]. The experiment can be described thus: small molecules binding Ca-loaded calmodulin-1 – biochemical, small-molecule microarray, Cy5-labelled CALM1, plus calcium, artefact control for SMM control-protein annotation, profiling panel (AID 1112).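 Note: score merges spot fluorescence with signal to noise from triplicate slides.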 As to conditions: Cy5-CALM1 binding fluorescence, higher = more signal.
A short description of experiment [16]: probe aWnt5a binding to arrayed compounds – biochemical, biotinylated probe, 635/667 nm fluorescence, primary screen (AID 1113).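 Note: score merges 667 nm fluorescence intensity with signal-to-noise per printed feature.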 As to conditions: small-molecule microarray, higher = more signal.
Experiment [17] is described as follows: probe aShh binding to arrayed compounds – biochemical, biotinylated probe, 635/667 nm fluorescence, primary screen (AID 1114).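 Note: probe is biotin-labelled aShh protein from a stem cell growth factor screen; measures binding of labelled protein to compounds printed on the slide; score merges feature fluorescence at 667 nm with signal-to-noise.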 As to conditions: small-molecule microarray, higher = more signal.
Experiment [18] in a line: probe aNog binding to arrayed compounds – biochemical, biotinylated probe, 635/667 nm fluorescence, primary screen (AID 1115).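 Note: probe is biotinylated aNog protein used at 0.15 µg/mL for 1 h at 4 C; z-score combines 667 nm fluorescence of each spot with its signal to noise.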 To be noted: small-molecule microarray, higher = more signal.
Experiment [19] deals with Torsin-1A-interacting protein 1 (Homo sapiens) (UniProt Q5JTV8). The experiment can be described thus: compound microarray binding of lysate hLAP1 – cell lysate, small-molecule microarray, COS7 lysate, 635/667 nm fluorescence, primary screen (AID 1116). To be noted: 635 nm fluorescence, higher = more signal.
Sequence of Torsin-1A-interacting protein 1 (Homo sapiens) (Q5JTV8 whole entry, looked up): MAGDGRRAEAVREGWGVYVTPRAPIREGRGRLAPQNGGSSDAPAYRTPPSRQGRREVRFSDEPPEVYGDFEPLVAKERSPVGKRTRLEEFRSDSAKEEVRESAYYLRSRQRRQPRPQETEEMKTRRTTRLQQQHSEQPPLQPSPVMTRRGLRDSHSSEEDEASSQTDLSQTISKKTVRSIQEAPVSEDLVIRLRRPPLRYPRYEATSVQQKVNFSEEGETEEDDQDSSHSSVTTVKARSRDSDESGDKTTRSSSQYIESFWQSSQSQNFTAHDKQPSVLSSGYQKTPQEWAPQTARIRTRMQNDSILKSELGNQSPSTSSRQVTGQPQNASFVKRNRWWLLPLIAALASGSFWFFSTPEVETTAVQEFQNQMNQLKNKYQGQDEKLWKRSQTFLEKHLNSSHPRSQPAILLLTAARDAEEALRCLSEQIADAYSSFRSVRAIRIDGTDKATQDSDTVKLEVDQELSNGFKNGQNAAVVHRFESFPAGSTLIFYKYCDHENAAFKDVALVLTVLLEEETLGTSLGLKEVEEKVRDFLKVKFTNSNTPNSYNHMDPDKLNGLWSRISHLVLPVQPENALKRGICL
Experiment [20] deals with Alpha-bungarotoxin (Bungarus multicinctus) (UniProt P60615). Nature of the experiment: compounds binding labelled alpha-BTX control protein – biochemical, small-molecule microarray, Alexa647 label, 635/667 nm fluorescence, artefact control for SMM control protein annotation, profiling panel (AID 1117). To be noted: alpha-BTX-A647 binding fluorescence, higher = more signal.
Sequence of Alpha-bungarotoxin (Bungarus multicinctus) (P60615 whole entry, looked up): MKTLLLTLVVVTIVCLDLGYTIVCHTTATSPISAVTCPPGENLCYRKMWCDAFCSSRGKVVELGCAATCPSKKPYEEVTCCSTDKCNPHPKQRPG

Sequence of Left-right determination factor 2 (Homo sapiens) (O00292 whole entry, looked up): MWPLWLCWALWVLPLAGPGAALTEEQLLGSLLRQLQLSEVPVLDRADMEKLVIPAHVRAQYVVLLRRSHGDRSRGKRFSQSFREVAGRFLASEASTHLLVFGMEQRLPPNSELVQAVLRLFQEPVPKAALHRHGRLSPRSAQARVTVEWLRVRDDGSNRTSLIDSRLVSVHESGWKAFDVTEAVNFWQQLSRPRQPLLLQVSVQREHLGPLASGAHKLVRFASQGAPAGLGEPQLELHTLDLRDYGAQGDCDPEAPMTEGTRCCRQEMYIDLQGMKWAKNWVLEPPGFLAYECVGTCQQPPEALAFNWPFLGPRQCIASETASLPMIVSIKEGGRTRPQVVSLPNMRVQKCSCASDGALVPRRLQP

Consider `[N-]=[N+]=Nc1ccccc1[C@H]1OC(c2ccc(OCCCO)cc2)=N[C@@]1(Cc1ccccc1)C(=O)NCC(O)CO` (stereo not given in full), for which the composite z-score is 0.315 in [1]; 0.78 in [2]; 0.981 in [3]; -0.0795 in experiment [5]; 0.0637 in experiment [6]; -0.942 in experiment [7]. The composite z-score in [8] was -0.283; in [9], -0.535; in [10], 0.647; in [11], 1.38; in experiment [13] it was -1.04; in experiment [14] it was 1.04. The composite z-score turned out to be 1 in experiment [15]; 0.119 in experiment [16]; 0.257 in experiment [17]; 0.0005 in experiment [18]; 1.5 in [19]; 1.57 in experiment [20]. The z-score in [4] is -0.562 (inactive); in experiment [12] it was -1.29.

As for `COCCOC(=O)N1C(=O)[C@@]2(c3cc(C#Cc4ccc(OC)cc4)ccc31)[C@H](c1ccc(OCCO)cc1)N1[C@H](c3ccccc3)[C@H](c3ccccc3)OC(=O)[C@H]1[C@@H]2C(=O)NC[C@H](O)c1ccccc1`, the composite z-score in [1] is 1.38; in experiment [2], 0.92; in [3], 0.537; in [5], 1.16; in experiment [6] it was 1.27; in experiment [7], 0.696. The composite z-score in experiment [8] came to 0.475; in experiment [9] it was 0.473; in experiment [10] it was 0.961; in experiment [11], 1.12; in experiment [13], 1.25; in [14] it was 1.15. Also, the composite z-score in experiment [15] was 0.842; in [16], 0.0078; in experiment [17], -0.273; in experiment [18] it was 0.338; in experiment [19], 0.851; in experiment [20], 1.4. For the same compound, the z-score in experiment [4] is -0.279 (inactive); in experiment [12] it was -1.69.

Turning to `O=C(NCC(O)CO)C1N=C(c2ccc(OCCCO)cc2)N(c2ccccc2)O1` (stereo not given), the composite z-score is -0.144 in [1]; -0.12 in experiment [2]; -0.104 in [3]; 0.897 in experiment [5]; 0.65 in experiment [6]; 0.195 in experiment [7]. Further, the composite z-score was 0.799 in experiment [8]; 0.433 in [9]; -0.899 in experiment [10]; 1.08 in experiment [11]; 0.48 in experiment [13]; 0.0138 in experiment [14]. Also, the composite z-score was -0.332 in experiment [15]; -0.103 in experiment [16]; -0.232 in experiment [17]; -0.243 in [18]; 1.35 in experiment [19]; 0.282 in experiment [20]. Besides, the z-score was -1.13 (inactive) in [4] and -0.95 in experiment [12].

Regarding `NC(=O)N1C(=O)C2C(C1=O)C1C=C(CCCO)C2C(c2ccc(CN3CCCC3)cc2)N1Cc1sc2ccccc2c1Cl` (stereo not given), the composite z-score in experiment [1] was 0.0883; in experiment [2] it was -0.291; in experiment [3], 0.233; in experiment [5], 0.528; in [6] it was -0.42; in experiment [7], -0.243. The composite z-score in experiment [8] is -0.744; in [9], -0.29; in experiment [10] it was -0.0473; in [11], 0.53; in [13], -0.292; in experiment [14], 0.302. Moreover, the composite z-score in experiment [15] is 0.424; in experiment [16], -0.0735; in experiment [17], -0.0146; in experiment [18] it was -0.342; in [19], -0.218; in experiment [20], 0.187. Further, the z-score in experiment [4] is -0.497 (inactive); in experiment [12], -2.9.

In the case of `CCOC(=O)C1=CC[C@@H](c2ccc(OC)cc2)N(S(=O)(=O)c2ccc(C)cc2)[C@H]1c1ccc(C)cc1`, the composite z-score in experiment [1] is 0.71; in [2] it was 0.528; in [3], 0.836; in [5], 0.642; in experiment [6], 1.07; in experiment [7] it was -0.0102. Besides, the composite z-score in experiment [8] was 0.887; in experiment [9] it was -0.346; in experiment [10], 0.588; in [11] it was 1.33; in experiment [13], -0.0746; in experiment [14], 0.783. For the same compound, the composite z-score in [15] was 0.894; in experiment [16] it was 0.0509; in [17], 0.216; in [18], -0.201; in [19] it was 0.467; in experiment [20], 0.611. Moreover, the z-score in [4] is -0.0291 (inactive); in experiment [12], -0.12.

As to `COc1ccccc1CN1C(=O)c2ccccc2[C@](Cc2ccccc2I)(C(=O)NCC(C)C)[C@@H]1c1ccc(CO)cc1`, the composite z-score in experiment [1] was 1.66; in [2], 0.736; in experiment [3], 1.01; in experiment [5], -0.0272; in experiment [6], -0.0773; in experiment [7] it was -1.19. Also, the composite z-score was -0.408 in experiment [8]; -1.27 in experiment [9]; -0.316 in [10]; -0.237 in experiment [11]; -1.25 in experiment [13]; -0.313 in experiment [14]. Also, the composite z-score was -0.18 in [15]; -0.0529 in [16]; -0.0243 in [17]; 0.215 in [18]; 0.078 in [19]; 0.237 in [20]. In addition, the z-score in experiment [4] is 0.0236 (inactive); in [12], -0.921.
